Data from PubChem BioAssay AID623866 (Sanford-Burnham Center for Chemical Genomics, 2012).
The list shows a part of the results. A number with no mark means an inactive call. Activity calls are given as the source filed them. No rule for the calls is given here.

Each compound was assayed against Tyrosine-protein phosphatase non-receptor type 5 (Homo sapiens) (UniProt P54829) (assay: STEP phosphatase inhibitor hit confirmation, biochemical, fluorescence intensity, single concentration (AID 623866;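 also: 0% = enzyme with substrate plus DMSO and 100% = substrate without enzyme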)). Conditions: recombinant STEP, OMFP fluorogenic substrate, at 20 µM, active compounds read high.
Tyrosine-protein phosphatase non-receptor type 5 (Homo sapiens), sequence (P54829 whole entry, looked up): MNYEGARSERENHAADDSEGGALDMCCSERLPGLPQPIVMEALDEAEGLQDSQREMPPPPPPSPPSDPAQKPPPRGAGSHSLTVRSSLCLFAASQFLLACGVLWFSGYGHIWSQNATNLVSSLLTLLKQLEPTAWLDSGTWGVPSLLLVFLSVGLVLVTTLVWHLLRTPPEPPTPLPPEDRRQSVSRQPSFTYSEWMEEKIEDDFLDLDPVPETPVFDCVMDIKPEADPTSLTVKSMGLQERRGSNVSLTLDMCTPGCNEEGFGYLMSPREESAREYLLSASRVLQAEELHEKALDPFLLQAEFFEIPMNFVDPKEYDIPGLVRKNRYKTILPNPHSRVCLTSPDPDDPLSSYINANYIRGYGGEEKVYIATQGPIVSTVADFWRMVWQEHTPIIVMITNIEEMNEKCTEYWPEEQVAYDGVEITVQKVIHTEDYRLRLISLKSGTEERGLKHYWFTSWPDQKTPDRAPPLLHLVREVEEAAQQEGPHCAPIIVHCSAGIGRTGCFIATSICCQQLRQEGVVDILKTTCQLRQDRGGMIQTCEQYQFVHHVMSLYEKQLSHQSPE

`Cc1ccc(OCC(=O)Nc2ccc(-c3nc4ncccc4o3)cc2)cc1` was tested. Which inhibition did it give?
Its inhibition is 23.6%.

How did the inhibition turn out when `C/C=C/C(=O)Nc1ccc(N2CCN(c3ccc(C(F)(F)F)cn3)CC2)nc1` was run?
The inhibition was 12.4%.

With `COc1ccc2[nH]c(=O)c(-c3noc(-c4ccc(F)cc4)n3)cc2c1` as the compound, how does the inhibition read?
The inhibition was 8.96%.

How did the inhibition turn out when `Cc1ccc(CNC(=O)CSc2nnc3c(n2)[nH]c2ccc(F)cc23)cc1` was run?
The inhibition was -0.633%.

Which inhibition does the source give for `C/C(=N\Nc1ccc(S(N)(=O)=O)cc1[N+](=O)[O-])c1cccs1` here?
Its inhibition is 64.7% (active).

Which inhibition does the source give for `O=C(Nc1cccnc1)c1cc2cc(Br)ccc2oc1=O` here?
The inhibition was 8.13%.

`Cc1ccc(S(=O)(=O)c2c[nH]c3ccc(Cl)cc3c2=O)cc1` was tested. Which inhibition did it give?
The inhibition was 23.8% (active).

For `CCc1ccc(NC(=O)CS(=O)CC(=O)NCCCc2ccccc2)cc1` (centres undefined), which inhibition is on record?
The inhibition was -4.12%.

For `N#Cc1c(-c2cccs2)nc(SCC(=O)c2ccc(Br)cc2)[nH]c1=O`, which inhibition is on record?
The inhibition was 103% (active).

`Cc1c(CCC(=O)O)c(=O)oc2c(C)c(OCc3ccccc3Cl)ccc12` was tested. Which inhibition did it give?
The inhibition was 42.7% (active).

With `O=C(N/N=C/c1coc2ccccc2c1=O)c1cc2ccccc2o1` as the compound, how does the inhibition read?
The inhibition was 24.4% (active).

For `COCCN(C(=S)Nc1ccccc1OC)C1CCN(C(C)C)CC1`, which inhibition is on record?
The inhibition was 7.61%.

`O=C(CSC(=S)N1CCCCC1)c1c(F)cccc1F` was tested. Which inhibition did it give?
The inhibition was -5.75%.

Which inhibition does the source give for `O=C(COc1cccc(F)c1)Oc1ccc(C(=O)c2ccccc2)cc1` here?
The inhibition was 12.2%.

For `Cc1ccc(-c2nnc(-c3ccc(NC(=O)c4cccs4)cc3)o2)cc1`, which inhibition is on record?
Its inhibition is 10.7%.

With `Cc1ccccc1CC1(CO)CCCN(C(=O)c2cc(-c3ccccc3)no2)C1` (centres undefined) as the compound, how does the inhibition read?
Its inhibition is 0.313%.

For `Cc1cc(C(=O)N2CCN(c3ccccn3)CC2)c(C)o1`, which inhibition is on record?
Its inhibition is 7.4%.

With `COCc1c(C(=O)N/N=C/C2CC=CCC2)nnn1-c1nonc1N` (centres undefined) as the compound, how does the inhibition read?
Its inhibition is -1.89%.

How did the inhibition turn out when `O=C(N/N=C/c1cccc(Br)c1)c1ccc(N2CCCC2=O)cc1` was run?
Its inhibition is 41.4% (active).

How did the inhibition turn out when `N#Cc1ccc(C(=O)Nc2cccc3cccnc23)c(F)c1` was run?
The inhibition was -3.4%.

With `Nc1c(Cl)cc(-c2csc(N3CCCC3c3nc4cc(Cl)c(Cl)cc4n3CCOCCO)n2)cc1Cl` (centres undefined) as the compound, how does the inhibition read?
The inhibition was 20.3%.

For `CCCS(=O)(=O)N1CCCC(C(=O)NCc2ccco2)C1` (centres undefined), which inhibition is on record?
Its inhibition is 1.82%.

Which inhibition does the source give for `Cc1ccn2c(-c3csc(Nc4ccc(C(=O)O)cc4)n3)c(C)nc2c1` here?
Its inhibition is -1.96%.

Which inhibition does the source give for `O=C(NN=Cc1ccccc1O)NN=Cc1ccccc1O` here?
The inhibition was 90.1% (active).
